40 molecules from PubChem BioAssay (Tox21) can be followed below.

Results filed as inconclusive are left out. Where a call stands in place of a potency, no number is given. Active and inactive are the calls of the source. The call rests on the fitted dose curve; in most records, active means well fitted cell-killing curve with a large enough effect in the repeat runs; inconclusive means weak or mixed curves, or effect the other way; inactive means no such curve, though single readings can be large or run the other way.
Potency means the concentration at half of the fitted maximal effect.

The nature of the assay: qHTS assay to identify small molecule antagonists of the glucocorticoid receptor (GR) signaling pathway - cell viability counter screen (AID 720693). Further: nearly all actives have a fitted effect of over 55% in size. The settings on record: GR-bla HeLa viability, CellTiter-Glo luminescence, 18 h, with 5 nM dexamethasone present; series mostly up to 58.5 µM. An excerpt:
National Center for Advancing Translational Sciences [NCATS]
NIH Chemical Genomics Center [NCGC]
U.S. Environmental Protection Agency [EPA]
National Institutes of Environmental Health Sciences [NIEHS]
National Toxicology Program [NTP]
U.S. Food and Drug Administration [FDA]
The Glucocorticoid receptor (GR) is one of the members of the nuclear receptor family of ligand-dependent transcription factors. GR plays a critical role in carbohydrate, protein and lipid metabolisms and programmed cell death. CellSensor GR-bla HeLa cell line (Invitrogen) contains a beta-lactamase reporter gene under the control of the glucocorticoid response element stably integrated into HeLa cells, a cervical cancer cell line that expresses glucocorticoid receptor. The activation of the reporter gene under culture conditions can be detected by fluorescence intensity. This cell line has been used to screen the Tox21 10K compound library and to identify the compounds that inhibit the GR signaling. The cytotoxicity of the Tox21 compound library against the GR-bla HeLa cell line was tested in parallel by measuring the cell viability using CellTiter-Glo assay in the same wells.
Tox21 Assay Protocol Summary:
The GR-bla HeLa cells were dispensed at 1500 cells/5 ul/well in 1536-well black wall/clear bottom plates using a Multidrop Combi (ThermoFisher Scientific, Waltham, MA) dispenser. After the assay plates were incubated at a 37 C/5% CO2 incubator for 4 hours, 23 nL of compounds dissolved in DMSO, positive controls or DMSO only was transferred to the assay plate by a pintool station (Kalypsys, San Diego, CA), followed by addition of 1 uL of dexamethasone (5 nM, final concentration in the well). The plates were incubated at 37 C for 18 hours. After 1 uL of LiveBLAzerTM B/G FRET substrate was added using a Flying Reagent Dispenser (Aurora Discovery, San Diego, CA), the plates were incubated at room temperature (RT) for 2 hours, and fluorescence intensity was measured by an Envision plate reader (PerkinElmer, Shelton, CT). After measurement of bla assay, 3 ul CellTiter-Glo (Promega, Madison, WI) was added to measure the cytotoxicity and the plates were then incubated at RT for 30 min. The luminescence was measured using a ViewLux (Perkin Elmer) plate reader.
For `OC[C@H]1O[C@@H]2O[C@H]3[C@H](O)[C@@H](O)[C@@H](O[C@H]4[C@H](O)[C@@H](O)[C@@H](O[C@H]5[C@H](O)[C@@H](O)[C@@H](O[C@H]6[C@H](O)[C@@H](O)[C@@H](O[C@H]7[C@H](O)[C@@H](O)[C@@H](O[C@H]1[C@H](O)[C@H]2O)O[C@@H]7CO)O[C@@H]6CO)O[C@@H]5CO)O[C@@H]4CO)O[C@@H]3CO`, the Potency result was “inactive”.

Regarding `[O-]/[N+](=N\O)c1ccccc1`, the Potency result was “inactive”. Regarding `O=C(O)CCCCCCCCCCCC(=O)O`, the Potency entry was “inactive”.

For the molecule `Cc1ccc(C(C)(C)C)c(O)c1`, the Potency entry was “inactive”. `c1ccc2cc3ccccc3cc2c1`: the Potency result is “inactive”. Take `CC(C)(Oc1ccc(Cl)cc1)C(=O)O`: the Potency result is “inactive”.

`CNC[C@H](O)c1ccc(O)c(O)c1`: the Potency result is “inactive”. In the case of `COC(=O)C(C)Oc1ccc(Oc2ncc(C(F)(F)F)cc2Cl)cc1` (stereo not given) it was “inactive”; in that of `COc1ccc(C(=O)c2ccccc2O)c(O)c1`, “inactive”; in that of `C[C@]12CC[C@@H]3c4ccc(O)cc4CC[C@H]3[C@@H]1CC[C@H]2O`, 17.4 µM (active).

For `C=CCCCCCCCCCC`, the Potency result is “inactive”. The same measure for `C[C@]12C=CC(=O)C=C1CC[C@H]1[C@@H]3C[C@@H](O)[C@](O)(C(=O)CO)[C@@]3(C)C[C@H](O)[C@@]12F`: “inactive”; for `OCCNCCO`: “inactive”. The same measure for `CC(=O)[C@@]1(O)CC[C@H]2[C@@H]3C[C@H](C)C4=CC(=O)C=C[C@]4(C)[C@@]3(F)[C@@H](O)C[C@@]21C`: “inactive”. In the case of `Cc1ccc(S(=O)(=O)NCl)cc1`, the Potency entry was “inactive”. For `CCCCCC=O`, the Potency result was “inactive”. In the case of `O=C(CCCN1CCC(O)(c2ccc(Cl)cc2)CC1)c1ccc(F)cc1`, the Potency entry was “inactive”. The same measure for `Clc1ccc(Sc2cc(Cl)c(Cl)cc2Cl)cc1`: “inactive”; for `O=C(O)COCCN1CCN(C(c2ccccc2)c2ccc(Cl)cc2)CC1` (stereo not given): “inactive”. In the case of `NCCN` it was “inactive”; in that of `CCCCCCCC/C=C\CCCCCCCC(=O)O`, “inactive”.

Turning to `C=CN1CCCC1=O`, the Potency result is “inactive”. Regarding `[Na+]`, the Potency result was “inactive”. The same measure for `CC(C)[N+](C)(CCOC(=O)C1c2ccccc2Oc2ccccc21)C(C)C`: “inactive”; for `CC[C@]12CCCN3CCc4c(n(c5ccccc45)[C@@](O)(C(=O)OC)C1)[C@@H]32`: “inactive”; for `c1ccc2c(c1)ccc1ncccc12`: “inactive”. In the case of `COC(=O)CC(=O)OC` it was “inactive”.

Turning to `C[N+](C)(C)CCO`, the Potency entry is “inactive”. In the case of `O=C1CCc2ccccc2O1` it was “inactive”.

On to `CCCCCCC(C)O` (stereo not given), for which the Potency result is “inactive”. In the case of `C=CC(C)(O)CCC=C(C)C` (stereo not given) it was “inactive”.

For `C=C[C@@]1(C)CC(=O)[C@]2(O)[C@@]3(C)[C@@H](O)CCC(C)(C)[C@@H]3[C@H](O)[C@H](OC(C)=O)[C@@]2(C)O1`, the Potency entry was “inactive”. Take `CC(C)=CCO`: the Potency result was “inactive”. As for `CC1(C)NC(=O)N(c2ccc([N+](=O)[O-])c(C(F)(F)F)c2)C1=O`, the Potency entry is “inactive”. The same measure for `c1ccc2ncccc2c1`: “inactive”; for `COC(=O)c1ccc(C)cc1`: “inactive”; for `O=C1OC2(c3ccccc31)c1cc(I)c(O)c(I)c1Oc1c2cc(I)c(O)c1I`: “inactive”. The same measure for `Cc1ccc([N+](=O)[O-])c(C)c1`: “inactive”; for `CC(C)(C)c1cccc(C(C)(C)C)c1O`: “inactive”; for `Cc1cccc(Nc2ccccc2C(=O)O)c1C`: “inactive”.
